# In PMC11006913:
# Changes are numbered by the printed parent chain.
# How the values were obtained:
# Test in all cases: PBM; 200 nM protein, PBS
# Conditions in all cases: dsDNA, one strand shown
# HOXA7 [1] = biological target: HOXA7 (Homo sapiens, UniProt P31268 116-202)
# PROP1 [2] = biological target: PROP1 (Homo sapiens, UniProt O75360 56-141)
# PROP1 [3] = biological target: PROP1 (Homo sapiens, UniProt O75360 56-141, R99H)
# PROP1 [4] = biological target: PROP1 (Homo sapiens, UniProt O75360 56-141, F88S)
# HOXA7 [5] = biological target: HOXA7 (Homo sapiens, UniProt P31268 116-202, W177C)
# PAX4 [6] = biological target: T1, PAX4 (Homo sapiens, UniProt O43316 9-242, R200K)
# T1 sequence: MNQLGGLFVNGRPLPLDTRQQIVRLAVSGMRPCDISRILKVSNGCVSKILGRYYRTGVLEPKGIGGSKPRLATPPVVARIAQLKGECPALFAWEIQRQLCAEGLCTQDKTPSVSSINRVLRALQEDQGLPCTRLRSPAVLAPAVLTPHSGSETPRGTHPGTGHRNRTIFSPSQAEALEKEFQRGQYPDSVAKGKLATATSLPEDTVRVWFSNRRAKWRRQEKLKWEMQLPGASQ
# PAX4 [7] = biological target: T2, PAX4 (Homo sapiens, UniProt O43316 9-242)
# T2 sequence: T1 sequence with K192R
# PAX4 [8] = biological target: T3, PAX4 (Homo sapiens, UniProt O43316 9-242, R200Q)
# T3 sequence: T1 sequence with K192Q
# PAX4 [9] = biological target: T4, PAX4 (Homo sapiens, UniProt O43316 9-242, F177V)
# T4 sequence: T1 sequence with F169V, K192R
# PAX4 [10] = biological target: T5, PAX4 (Homo sapiens, UniProt O43316 9-242, F177Y)
# T5 sequence: T1 sequence with F169Y, K192R
# PAX4 [11] = biological target: T6, PAX4 (Homo sapiens, UniProt O43316 9-242, R227W)
# T6 sequence: T1 sequence with K192R, R219W
# HOXD13 [12] = biological target: HOXD13 (Homo sapiens, UniProt P35453 263-343, T313R)
# HOXD13 [13] = biological target: HOXD13 (Homo sapiens, UniProt P35453 263-343)
# Sequence of HOXD13 (Homo sapiens, UniProt P35453 263-343) (P35453 263-343): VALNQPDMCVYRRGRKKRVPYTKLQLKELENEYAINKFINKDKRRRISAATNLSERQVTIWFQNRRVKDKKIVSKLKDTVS
# Sequence of HOXA7 (Homo sapiens, UniProt P31268 116-202, W177C) (P31268 116-202 W177C): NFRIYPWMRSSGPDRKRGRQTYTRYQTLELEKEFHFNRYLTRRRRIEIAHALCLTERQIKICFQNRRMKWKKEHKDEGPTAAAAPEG
# Sequence of HOXA7 (Homo sapiens, UniProt P31268 116-202) (P31268 116-202): as the sequence (P31268 116-202 W177C) above, with C62W counted along it
# Sequence of PROP1 (Homo sapiens, UniProt O75360 56-141, F88S) (O75360 56-141 F88S): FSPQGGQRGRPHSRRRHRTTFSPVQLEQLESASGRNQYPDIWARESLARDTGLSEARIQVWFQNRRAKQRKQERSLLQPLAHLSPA
# Sequence of PROP1 (Homo sapiens, UniProt O75360 56-141) (O75360 56-141): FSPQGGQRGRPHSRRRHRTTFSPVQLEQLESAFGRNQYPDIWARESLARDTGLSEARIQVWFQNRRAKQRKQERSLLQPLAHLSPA
# Sequence of PROP1 (Homo sapiens, UniProt O75360 56-141, R99H) (O75360 56-141 R99H): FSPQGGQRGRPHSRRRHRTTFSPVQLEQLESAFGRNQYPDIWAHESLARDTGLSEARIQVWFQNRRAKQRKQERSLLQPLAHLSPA
# Sequence of HOXD13 (Homo sapiens, UniProt P35453 263-343, T313R) (P35453 263-343 T313R): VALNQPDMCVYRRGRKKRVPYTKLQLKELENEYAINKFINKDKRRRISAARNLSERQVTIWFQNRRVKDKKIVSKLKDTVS
sequence,measurement,setting,value
CAGTGCGG,binding signal,HOXA7 [1],"8.54 upbm affinity estimate (log intensity, higher = more binding, comparable within an allelic series)"
same,binding signal,PROP1 [2],"6.84 upbm affinity estimate (log intensity, higher = more binding, comparable within an allelic series)"
same,binding signal,PROP1 [3],"6.82 upbm affinity estimate (log intensity, higher = more binding, comparable within an allelic series)"
same,binding signal,PROP1 [4],"6.73 upbm affinity estimate (log intensity, higher = more binding, comparable within an allelic series)"
same,binding signal,HOXA7 [5],"8.37 upbm affinity estimate (log intensity, higher = more binding, comparable within an allelic series)"
GCAGGTCC,binding signal,HOXA7 [1],"8.46 upbm affinity estimate (log intensity, higher = more binding, comparable within an allelic series)"
same,binding signal,HOXA7 [5],"8.46 upbm affinity estimate (log intensity, higher = more binding, comparable within an allelic series)"
CGTTGCTC,binding signal,HOXA7 [1],"8.49 upbm affinity estimate (log intensity, higher = more binding, comparable within an allelic series)"
same,binding signal,PAX4 [6],"9.58 upbm affinity estimate (log intensity, higher = more binding, comparable within an allelic series)"
same,binding signal,PAX4 [7],"9.38 upbm affinity estimate (log intensity, higher = more binding, comparable within an allelic series)"
same,binding signal,PAX4 [8],"9.57 upbm affinity estimate (log intensity, higher = more binding, comparable within an allelic series)"
same,binding signal,PAX4 [9],"9.52 upbm affinity estimate (log intensity, higher = more binding, comparable within an allelic series)"
same,binding signal,PAX4 [10],"9.55 upbm affinity estimate (log intensity, higher = more binding, comparable within an allelic series)"
same,binding signal,PAX4 [11],"9.55 upbm affinity estimate (log intensity, higher = more binding, comparable within an allelic series)"
same,binding signal,HOXA7 [5],"8.47 upbm affinity estimate (log intensity, higher = more binding, comparable within an allelic series)"
CGTTTATC,binding signal,HOXA7 [1],"9.65 upbm affinity estimate (log intensity, higher = more binding, comparable within an allelic series)"
same,binding signal,PROP1 [2],"8.39 upbm affinity estimate (log intensity, higher = more binding, comparable within an allelic series)"
same,binding signal,PROP1 [3],"7.9 upbm affinity estimate (log intensity, higher = more binding, comparable within an allelic series)"
same,binding signal,PROP1 [4],"7.41 upbm affinity estimate (log intensity, higher = more binding, comparable within an allelic series)"
same,binding signal,HOXA7 [5],"8.89 upbm affinity estimate (log intensity, higher = more binding, comparable within an allelic series)"
ATTACCAC,binding signal,HOXA7 [1],"10.4 upbm affinity estimate (log intensity, higher = more binding, comparable within an allelic series)"
same,binding signal,HOXD13 [12],"10.1 upbm affinity estimate (log intensity, higher = more binding, comparable within an allelic series)"
same,binding signal,HOXD13 [13],"10.7 upbm affinity estimate (log intensity, higher = more binding, comparable within an allelic series)"
same,binding signal,HOXA7 [5],"8.73 upbm affinity estimate (log intensity, higher = more binding, comparable within an allelic series)"
CGCTGTGC,binding signal,HOXA7 [1],"8.49 upbm affinity estimate (log intensity, higher = more binding, comparable within an allelic series)"
same,binding signal,HOXA7 [5],"8.35 upbm affinity estimate (log intensity, higher = more binding, comparable within an allelic series)"
AAGACGAG,binding signal,HOXA7 [1],"8.4 upbm affinity estimate (log intensity, higher = more binding, comparable within an allelic series)"
same,binding signal,HOXA7 [5],"8.43 upbm affinity estimate (log intensity, higher = more binding, comparable within an allelic series)"
CTATTATA,binding signal,HOXA7 [1],"10.7 upbm affinity estimate (log intensity, higher = more binding, comparable within an allelic series)"
same,binding signal,HOXA7 [5],"8.92 upbm affinity estimate (log intensity, higher = more binding, comparable within an allelic series)"
CCTGTGTC,binding signal,HOXA7 [1],"8.55 upbm affinity estimate (log intensity, higher = more binding, comparable within an allelic series)"
same,binding signal,HOXA7 [5],"8.53 upbm affinity estimate (log intensity, higher = more binding, comparable within an allelic series)"
AGTAGCCG,binding signal,HOXA7 [1],"8.51 upbm affinity estimate (log intensity, higher = more binding, comparable within an allelic series)"
same,binding signal,HOXA7 [5],"8.43 upbm affinity estimate (log intensity, higher = more binding, comparable within an allelic series)"
CCATAATC,binding signal,HOXA7 [1],"9.89 upbm affinity estimate (log intensity, higher = more binding, comparable within an allelic series)"
same,binding signal,HOXA7 [5],"8.75 upbm affinity estimate (log intensity, higher = more binding, comparable within an allelic series)"
CACCTACG,binding signal,HOXA7 [1],"8.56 upbm affinity estimate (log intensity, higher = more binding, comparable within an allelic series)"
same,binding signal,HOXA7 [5],"8.57 upbm affinity estimate (log intensity, higher = more binding, comparable within an allelic series)"
ACCGCTCC,binding signal,HOXA7 [1],"8.61 upbm affinity estimate (log intensity, higher = more binding, comparable within an allelic series)"
same,binding signal,HOXA7 [5],"8.49 upbm affinity estimate (log intensity, higher = more binding, comparable within an allelic series)"
CCATGCTC,binding signal,HOXA7 [1],"8.55 upbm affinity estimate (log intensity, higher = more binding, comparable within an allelic series)"
same,binding signal,HOXA7 [5],"8.51 upbm affinity estimate (log intensity, higher = more binding, comparable within an allelic series)"
CCCCGTTA,binding signal,HOXA7 [1],"9.61 upbm affinity estimate (log intensity, higher = more binding, comparable within an allelic series)"
same,binding signal,HOXA7 [5],"8.75 upbm affinity estimate (log intensity, higher = more binding, comparable within an allelic series)"
ACCTAATC,binding signal,HOXA7 [1],"9.7 upbm affinity estimate (log intensity, higher = more binding, comparable within an allelic series)"
same,binding signal,HOXA7 [5],"8.88 upbm affinity estimate (log intensity, higher = more binding, comparable within an allelic series)"
CGGGTGCC,binding signal,HOXA7 [1],"8.6 upbm affinity estimate (log intensity, higher = more binding, comparable within an allelic series)"
same,binding signal,HOXA7 [5],"8.41 upbm affinity estimate (log intensity, higher = more binding, comparable within an allelic series)"
ATATTGTA,binding signal,HOXA7 [1],"9.55 upbm affinity estimate (log intensity, higher = more binding, comparable within an allelic series)"
same,binding signal,HOXA7 [5],"8.9 upbm affinity estimate (log intensity, higher = more binding, comparable within an allelic series)"
CGCTGAAG,binding signal,HOXA7 [1],"8.52 upbm affinity estimate (log intensity, higher = more binding, comparable within an allelic series)"
same,binding signal,HOXA7 [5],"8.44 upbm affinity estimate (log intensity, higher = more binding, comparable within an allelic series)"
AAGGACTG,binding signal,HOXA7 [1],"8.44 upbm affinity estimate (log intensity, higher = more binding, comparable within an allelic series)"
same,binding signal,HOXA7 [5],"8.4 upbm affinity estimate (log intensity, higher = more binding, comparable within an allelic series)"
CAAGCACC,binding signal,HOXA7 [1],"8.65 upbm affinity estimate (log intensity, higher = more binding, comparable within an allelic series)"
same,binding signal,HOXA7 [5],"8.49 upbm affinity estimate (log intensity, higher = more binding, comparable within an allelic series)"
